An excerpt weighted towards active compounds, which were near 8% of everything screened.
KB-3-1 tox: qHTS assay for MDR1-selective chemotherapeutics: Primary screen using the parental adenocarcinoma cell KB-3-1. 400,000 compounds, 1.4% hits. AID 1347075, 2019. Potency, µM (series often up to 46.1 µM), most hits filed as cytotoxic. KB-3-1 viability, CellTiter-Glo ATP luminescence, 72 h; further: on the % scale 0 is the no-effect control and ±100 the full control effect; nearly all actives have a fitted effect of over 60% in size
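KB-3-1 cells, DMEM (no phenol red) + 10% FBS; compound by pin transfer, 72 h, 37 °C. Readout: CellTiter-Glo luminescence after 10 min. Data normalized, curve-fitted.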
KB-V1 MDR tox: qHTS assay for MDR1-selective chemotherapeutics: Primary screen using the drug-selected MDR subline cells KB-V1; KB-V1 MDR cells viability, CellTiter-Glo, 72 h; Potency, µM (series often up to 46.1 µM), actives largely listed as cytotoxic; 400,000 compounds, 3.4% hits; AID 1347076, 2019; further: on the % scale 0 is the no-effect control and ±100 the full control effect; nearly all actives have a fitted effect of over 60% in size
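Cytotoxicity toward P-gp-expressing KB-V1 cells was determined as loss of CellTiter-Glo luminescence after 72 h at 37 degrees C. Compounds were tested in quantitative HTS format across a concentration range, with curves fitted to normalized data.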
HT1080-NT tox: qHTS for induction of synthetic lethality in tumor cells producing 2HG: qHTS for the HT-1080-NT fibrosarcoma cell line. HT-1080-NT fibrosarcoma viability, CellTiter-Glo ATP luminescence, 48 h. Potency, µM (highest dose often 46.1 µM), inactives show top-dose activity, negative = less viability, usual class: cytotoxic. 360,000 compounds, 1.6% hits. AID 686970, 2013;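 further: NT is the 2HG producing partner of a matched IDH1 knockdown line; 0% = DMSO-treated cells and -100% = media-only wells without cells; nearly all actives have a fitted effect of over 55% in size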
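HT-1080-NT; 750 cells/well; 5% FBS RPMI; 48 h compound, 37 degrees C; CellTiter-Glo luminescence; curve fitting and curve-class assignment.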
SW480 rereplic: A quantitative high throughput screen for small molecules that induce DNA re-replication in SW480 colon adenocarcinoma cells. 340,000 compounds, 1.8% hits. AID 624297, 2012. Potency, µM (titrated, usually from 46.1 µM), for the others: top-dose re-replication activation, hits mostly activators. SW480 DNA re-replication, Hoechst DNA content imaging, 48 h; further: % of control where 0% means no effect; nearly all actives have a fitted effect of over 55% in size
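First, 250 cells per well were seeded. Next, compound or vehicle (23 nL) was pinned in, plates sat 48 hr at 37 C. Finally Hoechst was added for 40 min before fluorescence scanning.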
MCF10A rerep: A quantitative high throughput screen for small molecules that induce DNA re-replication in MCF 10a normal breast cells. 350,000 compounds, 2.9% hits. Potency, µM (doses to about 46.1 µM), for inactives: at the highest dose activity, positive = re-replication, usual class: activators. MCF 10A DNA re-replication, Hoechst nuclear intensity, 48 h. AID 624296, 2012; further: % of control where 0% means no effect; nearly all actives have a fitted effect of over 50% in size
HT1080 IDH1KD tx: qHTS for induction of synthetic lethality in tumor cells producing 2HG: qHTS for the HT-1080-IDH1KD cell line. Potency, µM (doses to about 46.1 µM), for the others: at the highest dose activity, negative = toxicity, most hits filed as cytotoxic. 360,000 compounds, 2% hits. HT-1080 IDH1 knockdown viability, ATP luminescence, 48 h;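 further: 0% = DMSO wells and -100% = cell-free medium wells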
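CellTiter-Glo luminescence after 48 h compound exposure at 37 degrees C of IDH1-knockdown HT-1080 cells in 5% FBS RPMI. %Activity scaled between DMSO wells and cell-free media wells, with curves fitted and assigned curve classes.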
Active calls of the source: *; i = inactive; ? = inconclusive; · = not tested or not shown; ! = a repeat was not active; [ ] = dose if it differs, or a comment. The call rests on the fitted dose curve; in most records, active means well fitted curve in the direction sought with a large enough effect; inconclusive means small, poorly fitted or top-dose-only effect, or another doubt; inactive means no such curve, though single readings can be large; an effect the other way counts as inactive or inconclusive. Potency means the concentration at half of the fitted maximal effect.

SMILES | KB-3-1 tox | KB-V1 MDR tox | HT1080-NT tox | SW480 rereplic | MCF10A rerep | HT1080 IDH1KD tx
CCC(C)C1NC(=O)C2CCCN2C(=O)C(CC(C)C)OC(=O)CCNC(=O)C(C)N(C)C(=O)C(C(C)C)N(C)C1=O (centres undefined) | 4.61µM* | i | 18.4µM* | 11.6µM* | ? | 23.1µM*
CCOC(=O)[C@]12Cc3cc(C)ccc3[C@H]1N(C)C(=O)c1ccccc12 | i | i | 0.3% | · | · | -16.2%
CN(Cc1ccccc1)C1CCCN(C(=O)COc2ccccc2Cl)C1 (centres undefined) | i | ? | -7.6% | -4.0% | 15.4% | -1.6%
COc1ccc(CNCCc2c[nH]c3ccccc23)c(OC)c1C | i | ? | ? | ? | ? | 25.9µM*
O=C(CN1CCOCC1)c1cccc([N+](=O)[O-])c1 | ? | i | · | · | · | ·
CCN(CC)C(=O)c1ccc(NC(=O)c2cccc(F)c2)cc1 | i | 20.6µM* | 7.2% | -1.8% | -0.4% | 4.1%
Cc1cccnc1NC1=NCC(C)S1 (centres undefined) | i | i | 7.7% | -7.7% | -6.1% | 17.1%
Oc1cccc[c]1[Hg][Cl] | · | · | · | ? | 14.4% | ·
O=C1NC2C(=CC(O)C(O)C2O)c2cc3c(c(O)c21)OCO3 (centres undefined) | 0.103µM* | ? | 0.731µM* | ? | ? | 0.146µM*
CN(C)C(=O)Oc1ccc(OCc2n(C)c3ccccc3[n+]2C)cc1 | ? | i | 0.8% | 16.4µM* | 4.5% | -6.5%
CC(C)N(CCC(=O)c1ccc2ccccc2c1)Cc1ccccc1 | ? | i | 4.11µM* | ? | -42.1% | 14.6µM*
CNC(=S)NC1CC2CCCC(C1)N2CC(C)C (centres undefined) | i | i | 2.8% | 2.9% | 3.2% | 13.2%
C[C@@H]1CN([C@@H](C)CO)C(=O)c2cccc(NC(=O)c3ccncc3)c2O[C@@H]1CN(C)Cc1ccc(-c2ccccc2)cc1 | i | ? | -1.2% | ? | 8.6% | -3.1%
CC(=O)OC1C[C@H](O[C@@H]2C(O)C[C@H](O[C@@H]3C(O)C[C@@H](OC4CC[C@]5(C)C(CCC6C5CC(O)[C@@]5(C)C(C7=CC(=O)OC7)CC[C@@]65O)C4)OC3C)OC2C)O[C@H](C)[C@H]1O[C@H]1OC(CO)C(O)C(O)C1O (some centres undefined) | · | · | · | ? | 0.119µM* | ·
CN(C)CCN=Cc1c(O)n(Cc2ccc3c(c2)OCO3)c(=S)[nH]c1=O | i | i | 19.8% | 0.5% | 1.6% | 7.9%
O=c1[nH]c2ccccc2n1C1CCN(C(c2ccccc2OC(F)(F)F)c2nnnn2-c2ccc3c(c2)OCCO3)CC1 (centres undefined) | ? | ? | ? | · | · | 23.1µM*
COC(=O)C1=C(c2cccc(C#N)c2)C[C@@H]2CC[C@H]1N2C(=O)NCc1ccco1 | i | i | 11.7% | -2.7% | 11.9% | 5.4%
CCNc1nc(Cl)nc(NCC)n1 | · | · | · | -1.4% | 3.4% | ·
Clc1ccc(OCC#CCN2CCOCC2)cc1 | i | ? | 11.1% | -2.3% | -5.0% | 8.6%
Cc1cccc(C)c1-n1nnnc1C(CCc1ccccc1)N1CCC(n2c(=O)[nH]c3ccccc32)CC1 (centres undefined) | ? | ? | 12.9% | · | · | 15.0%
O=C1NC(=O)C(=CN2CCc3ccccc32)C(=O)N1 | i | i | 5.8% | ? | -0.1% | -4.1%
CN1[C@@H]2CC[C@H]1CC(OC1c3ccccc3CCc3ccccc31)C2 (some centres undefined) | i | ? | 16.4µM* | 3.16µM*! | -2.5% | 25.9µM*
CCCC12CN3CCN(CC(C3)/C1=N\NC(=O)c1ccncc1)C2 | i | i | 10.2% | 5.8µM* | -4.4% | 20.0%
CCOc1c(Cl)cc(CNCCc2c[nH]c3ccccc23)cc1OC | ? | 20.6µM* | ? | ? | 18.4µM* | -8.0%
COc1ccc(CC(=O)N2CCN(C)CC2)cc1OC | i | i | -5.6% | -0.4% | -0.6% | -3.9%
SMILES | KB-3-1 tox | KB-V1 MDR tox | HT1080-NT tox | SW480 rereplic | MCF10A rerep | HT1080 IDH1KD tx
CCOC(=O)[C@]12Cc3cc(OC)c(OC)cc3[C@H]1N(Cc1ccccc1)C(=O)c1ccccc12 | i | ? | 0.0% | -3.8% | 10.7% | -2.8%
CCC1(C2=NCCN2)Cc2ccccc2O1 (centres undefined) | i | i | -2.9% | 11.9µM*! | ? | 3.6%
CC(O)(CS(=O)(=O)c1cccc(C(F)(F)F)c1)C(=O)Nc1cccc(C(F)(F)F)c1 (centres undefined) | i | i | 4.7%[9.24 µM] | 1.2% | 0.5% | ?
Cc1ccc2c(c1Cl)NC(C(=O)O)C1CC(Sc3ccccc3[N+](=O)[O-])C(Cl)C21 (centres undefined) | i | i | -18.7% | -6.5% | 8.1% | -17.2%
COc1ccc(N2C(=O)/C(=C/C=C/c3ccccc3[N+](=O)[O-])C(=O)NC2=S)cc1 | i | i | -5.9% | 2.6% | ? | -12.7%
COc1ccc(-n2nnnc2C(CCc2ccccc2)N2CCC(n3c(=O)[nH]c4ccccc43)CC2)cc1 (centres undefined) | ? | ? | 16.4µM* | · | · | 13µM*
C=CCN1CC[C@]23c4c5ccc(O)c4O[C@H]2/C(=N/NC(=O)c2ccccc2)CC[C@@]3(O)[C@H]1C5 | i | i | -5.3% | -49.0% | ? | 0.3%
O=C(OCC(=O)c1ccc([N+](=O)[O-])cc1)/C(=C\c1ccc(Cl)cc1)NC(=O)c1ccccc1 | i | i | 0.0% | 142.8% | -10.0% | -20.1%

From PubChem
